Data: PubChem BioAssay (NCI)
This is part of a sample that, as a whole, favours compounds with a hit. Of some 79,000 tested, about 15% had one in any assay. The source made the active and inactive calls. Rule as the data show it: active = growth inhibition above about 70%; inactive = the rest.

Columns and labels:
[1] = NCI Yeast Anticancer Drug Screen. Data for the rad52 strain (AID 147);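 also: 0% = growth of vehicle-treated control cultures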; details: S. cerevisiae rad52 mutant growth inhibition, active compounds read high
In short: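 The repair-mutant yeast strain was incubated with compounds, then growth was read and inhibition derived relative to vehicle.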

[2] = NCI Yeast Anticancer Drug Screen. Data for the wt1 strain (AID 149);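 also: 0% = growth of vehicle-treated wt1 cultures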; details: S. cerevisiae wt1 strain (SPY 50644) growth inhibition, active compounds read high
In short: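 Compounds are added to wt1 yeast cultures. Growth is then measured. Inhibition is expressed relative to vehicle-treated controls.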

[3] = NCI Yeast Anticancer Drug Screen. Data for the rad50EPP+ strain (AID 151);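 also: 0% = growth of vehicle-treated control cultures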; details: S. cerevisiae rad50 mutant strain, active compounds read high
In short: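 Vehicle-normalised growth inhibition; rad50EPP+ yeast strain, altered in DNA damage repair, compound-treated.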

[4] = NCI Yeast Anticancer Drug Screen. Data for the mgt1 strain (AID 153); details: S. cerevisiae mgt1 mutant growth inhibition, active compounds read high
In short: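 Vehicle-normalized growth inhibition is determined in mgt1 yeast, a strain selected for a defined alteration in DNA repair or cell cycle control.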

[5] = NCI Yeast Anticancer Drug Screen. Data for the rad50 strain (AID 155);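 also: 0% = growth of vehicle-only cultures of the same strain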; details: S. cerevisiae rad50 strain growth inhibition, active compounds read high
In short: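 Inhibition values express reduced yeast growth in compound-treated cultures relative to vehicle-treated controls.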

[6] = NCI Yeast Anticancer Drug Screen. Data for the mec2-1 strain (AID 157); details: S. cerevisiae mec2-1 strain, active compounds read high
In short: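 Mutant yeast (mec2-1) grown with compound; growth inhibition relative to vehicle control reported.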

[7] = NCI Yeast Anticancer Drug Screen. Data for the rad14 strain (AID 159);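 also: 0% = growth of vehicle-treated control cultures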; details: S. cerevisiae rad14 strain growth inhibition, active compounds read high
In short: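 A mutant yeast strain defective in DNA damage repair is treated with compound; inhibition of its growth is scored against untreated, vehicle-exposed cultures.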

[8] = NCI Yeast Anticancer Drug Screen. Data for the sgs1 mgt1 strain (AID 161);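 also: 0% = growth of cultures given vehicle only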; details: S. cerevisiae sgs1 mgt1 strain, active compounds read high
In short: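 Percent growth inhibition was derived by comparing compound-exposed mutant yeast with vehicle-exposed cultures. The strain carries alterations in DNA damage repair.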

[9] = NCI Yeast Anticancer Drug Screen. Data for the CLN2oe strain (AID 163);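 also: 0% = growth of vehicle-only control cultures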; details: S. cerevisiae CLN2oe strain, active compounds read high
In short: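 Compounds are applied to yeast harbouring a defined cell-cycle control change; reduced growth compared with vehicle-treated controls gives the value.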

[10] = NCI Yeast Anticancer Drug Screen. Data for the cln2 rad14 strain (AID 165);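 also: 0% = growth equal to vehicle treated cultures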; details: S. cerevisiae cln2 rad14 strain, active compounds read high
In short: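 Readout is yeast growth inhibition versus vehicle-treated controls, using a strain with cln2 and rad14 alterations exposed to compound.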

[11] = NCI Yeast Anticancer Drug Screen. Data for the bub3 strain (AID 167); details: S. cerevisiae bub3 mutant strain, active compounds read high
In short: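 Steps: expose the mutant yeast strain to compound; grow alongside vehicle-treated cultures; measure growth; express inhibition against the vehicle cultures.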

[12] = NCI Yeast Anticancer Drug Screen. Data for the mlh1 strain (AID 171);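 also: 0% = growth of vehicle-treated control cultures of the same strain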; details: S. cerevisiae mlh1 strain growth inhibition, active compounds read high
In short: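 Measured: yeast growth. Reference: vehicle-treated controls. Organism: strain with a defined alteration affecting DNA damage repair or cell cycle control, treated with compound.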

[13] = NCI Yeast Anticancer Drug Screen. Data for the sgs1 strain (AID 173);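 also: 0% = growth of vehicle-only control cultures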; details: S. cerevisiae sgs1 mutant, active compounds read high
In short: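 Each compound was added to cultures of the altered yeast strain. Growth was recorded, and inhibition was derived by comparison with vehicle controls.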

[14] = NCI Yeast Anticancer Drug Screen. Data for the mlh1 rad18 strain (AID 175); details: S. cerevisiae mlh1 rad18 strain growth inhibition, active compounds read high
In short: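 Genetically defined yeast (DNA repair-deficient) exposed to compounds; growth inhibition determined relative to vehicle.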

[15] = NCI Yeast Anticancer Drug Screen. Data for the wt2 strain (AID 169);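 also: 0% = growth of vehicle-treated yeast cultures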; details: S. cerevisiae wt2 strain growth inhibition, active compounds read high
In short: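 Against vehicle-treated controls, the growth of yeast exposed to each compound was compared, and the inhibition was recorded.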

[16] = NCI Yeast Anticancer Drug Screen. Data for the rad18 strain (AID 177); details: S. cerevisiae rad18 mutant growth inhibition, active compounds read high
In short: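 Vehicle-treated cultures served as the baseline for scoring compound-induced growth inhibition in DNA-repair-mutant yeast.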

[17] = at 5.0 µM (retest, dose inferred, filed as 0.5)
[18] = at 50.0 µM (retest, dose inferred, filed as 5.0)

Measured: growth inhibition

CSC(=S)Nc1cccc(C)n1
active: [5]; [17] 88% | [5]; [18] 99% | [5]; at 100.0 µM 79% | [6]; [17] 70% | [6]; [18] 99% | [11]; at 100.0 µM 74% | [14]; [18] 99% | [14]; at 50.0 µM 70.1%
inactive: [1]; at 1.2 µM -6% | [1]; at 3.7 µM -5% | [1]; at 11.0 µM -3% | [1]; at 33.0 µM 23% | [1]; at 100.0 µM 63% | [2]; at 1.2 µM -35% | [2]; at 3.7 µM -24% | [2]; at 11.0 µM -25% | [2]; at 33.0 µM -15% | [2]; at 100.0 µM 3% | [3]; at 1.2 µM -15% | [3]; at 3.7 µM -19% | [3]; at 11.0 µM -27% | [3]; at 33.0 µM -24% | [3]; at 100.0 µM 68% | [4]; at 1.2 µM -52% | [4]; at 3.7 µM -29% | [4]; at 11.0 µM -11% | [4]; at 33.0 µM 16% | [4]; at 100.0 µM 59% | [5]; at 1.2 µM -25% | [5]; at 3.7 µM -4% | [5]; at 11.0 µM -11% | [5]; at 33.0 µM 28% | [5]; at 50.0 µM 41.8% | [6]; at 1.2 µM -61% | [6]; at 3.7 µM -61% | [6]; at 11.0 µM -58% | [6]; at 33.0 µM -36% | [6]; at 50.0 µM 31.6% | [6]; at 100.0 µM 34% | [7]; at 1.2 µM -19% | [7]; at 3.7 µM -15% | [7]; at 11.0 µM 9% | [7]; at 33.0 µM 2% | [7]; at 100.0 µM 50% | [8]; [17] -18% | [8]; [18] 29% | [8]; at 50.0 µM 45% | [9]; at 1.2 µM -24% | [9]; at 3.7 µM -8% | [9]; at 11.0 µM -13% | [9]; at 33.0 µM 12% | [9]; at 100.0 µM 24% | [10]; [17] 9% | [10]; [18] 65% | [10]; at 50.0 µM 38.2% | [11]; at 1.2 µM -9% | [11]; at 3.7 µM -16% | [11]; [17] 39% | [11]; at 11.0 µM -3% | [11]; at 33.0 µM 15% | [11]; [18] 63% | [11]; at 50.0 µM 54% | [12]; at 1.2 µM -42% | [12]; at 3.7 µM -40% | [12]; at 11.0 µM -35% | [12]; at 33.0 µM -12% | [12]; at 100.0 µM 66% | [13]; at 1.2 µM -47% | [13]; at 3.7 µM -49% | [13]; at 11.0 µM -32% | [13]; at 33.0 µM -6% | [13]; at 100.0 µM 62% | [14]; [17] 55%

CC(=O)Cc1ccc[cH-]1.[Fe+2].c1cc[cH-]c1
inactive: [1]; at 1.2 µM 5% | [1]; at 3.7 µM 7% | [1]; at 11.0 µM 9% | [1]; at 33.0 µM 18% | [1]; at 100.0 µM 46% | [2]; at 1.2 µM 1% | [2]; at 3.7 µM 2% | [2]; at 11.0 µM 14% | [2]; at 33.0 µM 10% | [2]; at 100.0 µM 7% | [3]; at 1.2 µM 3% | [3]; at 3.7 µM 4% | [3]; at 11.0 µM 8% | [3]; at 33.0 µM 15% | [3]; at 100.0 µM 13% | [4]; at 1.2 µM 8% | [4]; at 3.7 µM 11% | [4]; at 11.0 µM 21% | [4]; at 33.0 µM 11% | [4]; at 100.0 µM 20% | [5]; at 1.2 µM 12% | [5]; at 3.7 µM 24% | [5]; [17] -14% | [5]; at 11.0 µM 22% | [5]; at 33.0 µM 22% | [5]; [18] 8% | [5]; at 100.0 µM 62% | [6]; at 1.2 µM -5% | [6]; at 3.7 µM -5% | [6]; [17] -6% | [6]; at 11.0 µM -1% | [6]; at 33.0 µM 12% | [6]; [18] -12% | [6]; at 50.0 µM 60.6% | [6]; at 100.0 µM 18% | [7]; at 1.2 µM 0% | [7]; at 3.7 µM -5% | [7]; at 11.0 µM 13% | [7]; at 33.0 µM 34% | [7]; at 100.0 µM 49% | [8]; [17] -4% | [8]; [18] 12% | [9]; at 1.2 µM 4% | [9]; at 3.7 µM 5% | [9]; at 11.0 µM 17% | [9]; at 33.0 µM 23% | [9]; at 100.0 µM 23% | [10]; [17] -7% | [10]; [18] 7% | [10]; at 50.0 µM 40.5% | [11]; at 1.2 µM -4% | [11]; at 3.7 µM -10% | [11]; [17] -4% | [11]; at 11.0 µM 7% | [11]; at 33.0 µM 13% | [11]; [18] 15% | [11]; at 100.0 µM 21% | [15]; at 1.2 µM 2% | [15]; at 3.7 µM 5% | [15]; at 11.0 µM 13% | [15]; at 33.0 µM 17% | [15]; at 100.0 µM 32% | [12]; at 1.2 µM -1% | [12]; at 3.7 µM -3% | [12]; at 11.0 µM -2% | [12]; at 33.0 µM 7% | [12]; at 100.0 µM 29% | [14]; [17] 3% | [14]; [18] 68% | [16]; at 1.2 µM 6% | [16]; at 3.7 µM 17% | [16]; at 11.0 µM 29% | [16]; at 33.0 µM 10% | [16]; at 100.0 µM 35%
active: [5]; at 50.0 µM 96.2% | [8]; at 50.0 µM 86.8% | [11]; at 50.0 µM 72.5% | [14]; at 50.0 µM 92.7%
